Inconclusive results are not listed. A number with no mark means an inactive call. The source made the active and inactive calls. Unless noted, calls follow the shape of the dose curve; as a rule, active = well fitted curve in the direction sought with a large enough effect; inconclusive = small, poorly fitted or top-dose-only effect, or another doubt; inactive = no such curve, though single readings can be large; an effect the other way counts as inactive or inconclusive.
Assay: S16 Schwann cell viability assay (CellTiter-Glo assay) (AID 624031); also: nearly all actives have a fitted effect of over 70% in size;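 as to activity change, negative = cytotoxicity: native untransfected S16 rat Schwann cells; plate controls were DMSO-treated cells for no effect and cell-free wells for full effect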
Details: S16 rat Schwann cells viability, 24 h; series mostly up to 57.5 µM; activity change, negative = cytotoxicity: at the top concentration
How it was run: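 Counter-screen for cytotoxicity: parental S16 rat Schwann cells lacking the PMP22 reporters, treated 24 h with compound, viability from cellular ATP by CellTiter-Glo luminescence, normalized to DMSO (0%) and no-cell wells.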
Potency is read from the fitted curve at half-maximal effect.

Structure (SMILES) | activity change, negative = cytotoxicity [%] | Potency
Nc1ccc2cc3ccc(N)cc3nc2c1 | 10.1 | 
CCCCCCCCCCCCCCCC[N+](C)(C)Cc1ccccc1 |  | 16.1 µM (active)
CC(NCCC(c1ccccc1)c1ccccc1)c1ccccc1 (centres undefined) |  | 25.6 µM (active)
Nc1ncnc2nc[nH]c12 | 14 | 
CN1CCCN(C(c2ccccc2)c2ccc(Cl)cc2)CC1 (centres undefined) |  | 32.2 µM (active)
Nc1c2ccccc2nc2ccccc12 | 5.6 | 
CCCCCCCCCCCCCCCC[n+]1ccccc1 |  | 36.1 µM (active)

Assay: S16 Schwann cell PMP22 intronic element firefly luciferase assay (AID 624032); also: nearly all actives have a fitted effect of over 30% in size;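 as to activity change, negative = inhibition: plate controls were DMSO for no effect and PTC124 positive control mean for full effect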
Details: S16 rat Schwann cells, PMP22 element FLuc, 24 h; series mostly up to 57.5 µM; activity change, negative = inhibition: at the top concentration
How it was run: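 Rat S16 Schwann cells stably carrying firefly luciferase driven by a PMP22 intronic element, in 10% FBS, treated 24 h at 37 C. ONE-Glo luminescence normalized to PTC124 control and DMSO (0%); curves classed by r2, magnitude and activity.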

Structure (SMILES) | activity change, negative = inhibition [%] | Potency
Nc1ccc2cc3ccc(N)cc3nc2c1 | 0.389 | 
CCCCCCCCCCCCCCCC[N+](C)(C)Cc1ccccc1 |  | 14.4 µM (active)
Nc1ncnc2nc[nH]c12 | 13.2 | 
CN1CCCN(C(c2ccccc2)c2ccc(Cl)cc2)CC1 (centres undefined) |  | 28.7 µM (active)
CN1CCC(Nc2ncc3ncnc(Nc4ccc(F)c(Cl)c4)c3n2)CC1 |  | 36.1 µM (active)
Nc1c2ccccc2nc2ccccc12 | -10.5 | 
O=[N+]([O-])c1ccc(O)c2ncccc12 | -20.7 | 

Assay: S16 Schwann cell PMP22 intronic element beta-lactamase assay (AID 624044; calls by dose curve; also: nearly all actives have a fitted effect of over 15% in size;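 as to ratio activity, negative = inhibition: 0% = DMSO and -100% = potassium clavulanate positive control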)
Details: S16 rat Schwann cells, PMP22 element beta-lactamase FRET, 24 h; series mostly up to 38.3 µM; ratio activity, negative = inhibition: at the top concentration
How it was run: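 Beta-lactamase reporter under a PMP22 intronic regulatory element in stable S16 rat Schwann cells; 24 h compound exposure. 460 nm blue signal normalized between DMSO (0%) and potassium clavulanate, with 535 nm FRET tracking viability; curves classed by r2 and response.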

Structure (SMILES) | ratio activity, negative = inhibition [%] | Potency
CCCCCCCCCCCCCCCC[N+](C)(C)Cc1ccccc1 | -21.8 | 
CC(NCCC(c1ccccc1)c1ccccc1)c1ccccc1 (centres undefined) | 2.08 | 
Nc1ncnc2nc[nH]c12 | -18.8 | 
CN1CCCN(C(c2ccccc2)c2ccc(Cl)cc2)CC1 (centres undefined) | -15.3 | 
Nc1c2ccccc2nc2ccccc12 |  | 22.4 µM (active)

Reference: PubChem BioAssay (NCATS)
